Data reported in PubChem BioAssay AID652105 (National Center for Advancing Translational Sciences (NCATS), 2013).
Among all 330,000 compounds or so, about 4,100 (1.2%) were called active. Inconclusive results (about 2%) are left out. The sample holds actives, similar compounds and a random draw of the others, so the mix is not that of the screen. Unmarked numbers belong to inactive results. Rule for the calls: active = max response of -50% or lower; inconclusive = between -30% and -50%; inactive = -30% or higher.

The compounds below were run against Phosphatidylinositol 5-phosphate 4-kinase type-2 alpha (Homo sapiens) (UniProt P48426) (assay: qHTS for Inhibitors of phosphatidylinositol 5-phosphate 4-kinase (PI5P4K)). Settings: PI5P4Kalpha enzyme, ADP-Glo luminescence, 60 min; active compounds read low.
Outline: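 Luminescence from ADP-Glo served as readout of PI5P4Kalpha activity in a qHTS format. Reaction: enzyme, substrate, compound, ATP at 5 microM final, 60 min at RT.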
% is set by controls: 0 for no effect and ±100 for the full control effect.
Note: value at the top dose of about 77 µM.

Phosphatidylinositol 5-phosphate 4-kinase type-2 alpha (Homo sapiens), sequence (P48426 whole entry, looked up): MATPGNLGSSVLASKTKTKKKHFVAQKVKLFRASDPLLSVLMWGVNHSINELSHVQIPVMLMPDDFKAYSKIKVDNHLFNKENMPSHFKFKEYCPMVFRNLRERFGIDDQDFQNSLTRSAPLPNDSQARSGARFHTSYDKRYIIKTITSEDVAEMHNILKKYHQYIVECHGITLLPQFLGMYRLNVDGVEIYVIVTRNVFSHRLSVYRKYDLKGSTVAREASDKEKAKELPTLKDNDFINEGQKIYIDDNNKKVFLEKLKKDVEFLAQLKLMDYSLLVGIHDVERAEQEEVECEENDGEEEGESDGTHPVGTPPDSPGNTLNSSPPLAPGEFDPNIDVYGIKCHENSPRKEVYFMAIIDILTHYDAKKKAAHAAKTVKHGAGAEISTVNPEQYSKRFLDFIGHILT

Row | Compound | max response
1 | COc1cccc(/C=C2\SC(=S)N(CCCC(=O)N3CCOCC3)C2=O)c1 | 1.86%
2 | CC1(Cc2ccccc2C#N)C(=O)Nc2ccc(-c3ccc4[nH]ccc4c3)cc21 (stereo not drawn) | -19.1%
3 | O=S1(=O)CC(N2CCN(CCO)CC2)CN1Cc1cn(Cc2ccc(Cl)cc2)nn1 (stereo not drawn) | -1.75%
4 | CN(C)/N=C/c1cc(Cl)cc([N+](=O)[O-])c1O | -13.3%
5 | O=c1[nH]c2ccccc2n2c(-c3ccccc3)nnc12 | -92.9% (active)
6 | C#CCOc1ccc(/C=C2/C(=O)NN(c3ccccc3)C2=O)cc1OC | -22.1%
7 | CCCNC(=O)C1(C)CCN1C(=O)Cc1ccc(-c2ccccc2)cc1 (stereo not drawn) | -2.28%
8 | CCS(=O)(=O)c1cc([N+](=O)[O-])c(Sc2ccccc2N)s1 | -65.8% (active)
9 | Nc1cccc(-c2cncc(N3CCN(Cc4ccccn4)CC3)n2)c1 | -6.48%
10 | CCOC(=O)c1ccn(S(=O)(=O)c2ccc(C)cc2)c1-c1ccccc1 | 12.7%
11 | COC(=O)/C=C\C(=O)Nc1cccc([N+](=O)[O-])c1 | -26.6%
12 | COc1ccc(NC(=O)C2Cc3c(-c4cccc(NC(C)=O)c4)ccnc3O2)cc1OC (stereo not drawn) | -8.09%
13 | Oc1[nH]c2ccccc2c1N=Nc1c(F)c(F)c(F)c(F)c1F | 1.14%
14 | COC(=O)C1=C(C(=O)OC)C(c2cc([N+](=O)[O-])ccc2O)c2sc(=O)[nH]c2S1 (stereo not drawn) | -81% (active)
15 | COC1=C/C(=C/c2c(N)n3nc(CC(=O)N4CCOCC4)sc3nc2=O)C=CC1=O | -79.3% (active)
16 | CCCC(=O)N1CCC1(C)C(=O)NCc1ccc(C(C)C)cc1 (stereo not drawn) | -1.03%
17 | CC1=C(C(=O)OCc2ccccc2)C(c2ccc(C(F)(F)F)cc2)NC(=O)N1CCCCCC(=O)O (stereo not drawn) | -6.37%
18 | CCCOc1ccc(F)cc1-c1cc(C(=O)NCc2ccc(F)cc2)[nH]n1 | 3.63%
19 | Cc1cc(C(=O)N/N=C/c2ccc(O)c([N+](=O)[O-])c2)c(C)n1-c1ccc(F)cc1 | -71% (active)
20 | C=C(C)C(=O)O[C@H]1C/C(C)=C\C(=O)/C=C(\C)[C@H](O)[C@@H]2OC(=O)C(=C)[C@@H]21 | -56.7% (active)
21 | C[C@H]1CN(c2ccc(Br)cc2)C(=O)[C@@H]1CC(=O)Nc1ccc(Br)cc1 | -1.71%
22 | CCC(C(=O)Nc1c(C)cccc1C)n1c(-c2cc(C)cs2)nc2ccccc21 (stereo not drawn) | 0.0253%
23 | CCCCCc1c(Cc2ccccc2)ncn1CCc1ccccc1OC | -4.89%
24 | CCC(C)Cn1c(O)cc2nn(-c3nc4ccccc4s3)c(=O)c-2c1C (stereo not drawn) | -79.1% (active)
25 | Cc1ccc(Nc2nnc(SCC(=O)c3cc4ccccc4o3)s2)cc1C | -55.9% (active)
26 | CC1(C(=O)NCc2cccc3ccccc23)CCN1Cc1ccc(-c2ccccc2)o1 (stereo not drawn) | 25.6%

Row | Compound | max response
27 | COc1ccc(/C=C(/CC(=O)Nc2ccc(C)cc2)c2nc3ccccc3s2)cc1 | -7.45%
28 | O=[N+]([O-])c1ccc(N2CCOCC2)cc1 | 2.48%
29 | CCc1nc2c(OCCC3CCCCC3)cccn2c1N(C)C(=O)c1ccco1 | -1.87%
30 | O=C(COC(=O)c1ccccc1O)NCc1ccco1 | -51.6% (active)
31 | CCCCc1c(-c2ccc(Cl)cc2)ncn1CCc1ccccc1OC | 19%
32 | CS(=O)(=O)c1ccc2nc(NC(=O)C3C4C=CC(C4)C3C(=O)O)sc2c1 (stereo not drawn) | -8.9%
33 | COc1ccccc1Cc1c(-c2ccc(Cl)cc2)nc2ccc(Cl)cn12 | -3.05%
34 | O=C1/C(=C\c2ccc([N+](=O)[O-])cc2)CS(=O)(=O)C/C1=C/c1ccc([N+](=O)[O-])cc1 | -83.1% (active)
35 | COc1cc(C=C(OC(C)=O)c2ccc3c(c2)OCO3)cc(OC)c1OC | 3.06%
36 | O=C(N/N=C/c1ccc([N+](=O)[O-])cc1)c1c[nH]c2ccccc12 | 1.35%
37 | O=C(Nc1ccc2ccccc2c1[N+](=O)[O-])c1ccccc1 | -2.74%
38 | CC(=O)c1nn(-c2ccccc2)c(=Nc2ccccc2)cc1C | -0.302%
39 | CC(C)(C)OC(=O)N1CCN(C(=O)c2[nH]c(C(F)(F)F)nc2-c2ccccc2)CC1 | 6.39%
40 | COc1ccc(C(C)(NC(C)=O)c2nc(-c3ccc(S(C)(=O)=O)cc3)cs2)cc1 (stereo not drawn) | -2.22%
41 | NS(=O)(=O)c1ccc(N=Nc2c(O)[nH]c3ccc(Br)cc23)cc1 | -0.139%
42 | O=C(Cn1cnc2c(OCc3ccccc3)ncnc21)NCCCn1ccnc1 | 1.01%
43 | CC1(C(=O)NCc2ccccc2)CN(S(C)(=O)=O)CC(=O)N1CC(F)(F)F (stereo not drawn) | -7.01%
44 | CCN1C(=O)[C@@H]2[C@@H]3CN(S(=O)(=O)c4ccccc4C)[C@@H](c4ccc(Cl)cc4)[C@@H]3C(=O)C[C@@H]2C1=O | -5.23%
45 | CCC(C(=O)NCc1ccccc1)n1c(Cc2cc(F)cc(F)c2)nc2ccccc21 (stereo not drawn) | 0.77%
46 | Cc1ccc([C@H]2N[C@]3(CCCN(CC4CCCCC4)C3=O)[C@H]3C(=O)N(Cc4ccccc4)C(=O)[C@@H]23)cc1 | -7.84%
47 | O=C(c1cccnc1)N(c1cc2sc(=O)oc2c2ccccc12)S(=O)(=O)c1ccccc1 | -69.2% (active)
48 | O=C(CCc1ccccc1)Nc1nn[nH]n1 | -6.47%
49 | CC(C)N(Cc1nnc(-c2ccccc2Br)o1)C(=O)c1cc(Cl)nc2ccccc12 | 9.3%
50 | COC(=O)c1ccc2nc(-c3cccc(Br)c3)c(Cc3ccccc3C(F)(F)F)n2c1 | 4.18%
51 | CN1C2CCC1CC(NC(=O)c1ccc([N+](=O)[O-])cc1)C2 (stereo not drawn) | 0.848%
52 | CCc1nc2c(OCc3ccc(C(=O)OC)cc3)cccn2c1N(C)C(=O)C(C)C | -5.01%

Row | Compound | max response
53 | CC(=O)c1ccc(-c2cnc3c(NC=O)cc(-c4cccc(NS(C)(=O)=O)c4)cn23)cc1 | -83.7% (active)
54 | Cc1ccc(C(C[N+](=O)[O-])c2c(C)cc3ccccn23)cc1 (stereo not drawn) | 3.11%
55 | COCc1c(N)c(C)nc(Cl)c1C#N | -79.4% (active)
56 | CCCc1c(-c2ccccc2F)ncn1Cc1ccccc1OC | 4%
57 | CCCCOCCCNC(=O)C[C@@H]1C[C@@]2(C(=O)OC)CCCCC=C2N(CCC2=CCCCC2)C1=O | 17.9%
58 | Cc1ccc(S(=O)(=O)N2CCN(CC(=O)N/N=C/c3cc([N+](=O)[O-])ccc3Cl)CC2)cc1 | 4.76%
59 | C#CCOCCOCCOCCNc1nc(N2CCN(C(=O)Cn3cc(CCO)nn3)CC2)nc(N2CCN(C(=O)Cn3cc(CCCN=C(N)N)nn3)CC2)n1 | 1.27%
60 | CC(=O)Nc1ccc(S(=O)(=O)Oc2ccc(/C=N/N=C3/NC(=O)C(CC(=O)O)S3)cc2)cc1 (stereo not drawn) | -65% (active)
61 | CC=CCn1c(SCCCc2ccccc2)nc2c1c(=O)[nH]c(=O)n2C | -3.45%
62 | Fc1cccc(Cc2c(-c3ccc(Cl)cc3)nc3ccc(Cl)cn23)c1 | 1.89%
63 | O=C(c1ccc(Cl)s1)N(Cc1nnc(-c2ccccc2Cl)o1)C1CC1 | 3.41%
64 | CCNC(=S)NNC(=O)Cc1ccccc1 | 5.73%
65 | CC(=O)N1c2ccc(S(=O)(=O)N(C)CC(=O)N(C)Cc3ccccc3)cc2CC1C (stereo not drawn) | -1.34%
66 | CC(C)N=C1CCCC1C(=S)SSC(=S)C1CCCC1=NC(C)C (stereo not drawn) | -54.3% (active)
67 | OC[C@@H]1CN(C2CCCC2)C[C@H](n2cnc3c(NC4CCC4)ncnc32)O1 | -2.43%
68 | COc1ccc(CNc2nc3c(c(=O)[nH]c(=O)n3C)n2Cc2ccccc2)cc1 | 6.3%
69 | CCOC(=O)C(Sc1ncc(C#N)c(N)n1)C(C)C (stereo not drawn) | -50.3% (active)
70 | O=C(Cc1ccc([N+](=O)[O-])cc1)N/N=C/c1ccco1 | -5.81%
71 | CCOC(=O)N1C(=O)C[C@](Sc2ccc(C)cc2)(C(=O)OC)[C@H]1c1ccccc1 | 5.07%
72 | COc1ccc(Br)cc1/C=N/NC(=O)c1cccc(S(=O)(=O)N2CCOCC2)c1 | -4.11%
73 | CCOc1ccc2[nH]c(=S)sc2c1 | -59.6% (active)
74 | O=C(COc1ccccc1)Nc1ccc(C(=O)N2CCCC2)cc1 | 6.33%
75 | CCc1nc2ccc(C(=O)Nc3ccc(OC)c(OC)c3)cn2c1N(C)C(=O)c1cccc(OC)c1 | 3.96%
76 | S=C(NCCc1ccccc1)Nc1ccccc1 | -4.55%
77 | CC(=O)Oc1ccc(Cn2c(C)c(C(=O)NCc3ccc(C#N)cc3)sc2=O)cc1 | 2.41%
78 | CN(C(=O)COC(=O)c1cc(-c2ccco2)nc2ccccc12)C1CCS(=O)(=O)C1 (stereo not drawn) | -66.2% (active)
